# The campaign covered roughly 330,000 compounds. About 1,900 (0.58%) were called active. Roughly 4% stayed inconclusive and do not appear here. Only a sample is shown. Measured potencies and affinities stand elsewhere. Values without a mark were called inactive. Cut-off read from the data, not from the text of the source: inconclusive = inhibition above about 70% without an active follow-up result; inactive = below that.
# Assay: M. tuberculosis growth inhibition, HTS (AID 449762);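 note: bacterial growth assessed after seven days of incubation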
# Settings: M. tuberculosis H37Rv growth inhibition, 7H9 media; at 25 µM; hits give high values
row,Compound,inhibition [%]
1,COc1ccc(OC)c(S(=O)(=O)N2CCN(C(=O)CCc3ccccc3)CC2)c1,-9.07
2,CC12CCC(C/C1=N\N=C1\NC(=O)/C(=C\c3cccc(Br)c3)S1)C2(C)C (stereo not given),21.6
3,Cc1cccc(C(=O)O/N=C2/CC3CCC2(C)C3(C)C)c1 (stereo not given),5.89
4,COc1ccc(CC(=O)O/N=C(\N)Cc2ccc(OC)c(OC)c2)cc1,2.93
5,O=C1c2ccccc2CN1C(CO)Cc1ccccc1 (stereo not given),-7.4
6,C/C(CCc1ccc2c(c1)OCO2)=N\NC(=O)c1ccccc1,1.21
7,COCCNC(=S)N/N=C(\C)CCc1ccc2c(c1)OCO2,8.49
8,O=C(N/N=C/c1ccccc1OC(=O)N1CCOCC1)c1cccs1,25.5
9,COc1ccc(NS(=O)(=O)c2cccc(C(=O)Nc3cccc(C(=O)O)c3)c2)cc1,-7.77
10,COc1cc(/C=N/NC(=O)COc2ccccc2C)ccc1OC(=O)c1cccs1,-7.68
11,CCOc1cc(/C=N/NC(=O)COc2ccc(C)cc2)ccc1OC(=O)c1cccs1,8.62
12,COC(=O)c1cc(S(=O)(=O)Nc2nn(C)c3ccccc23)oc1C,1.72
13,COCCN(C(=O)COC(=O)CSc1ccc2ccccc2c1)c1c(N)n(Cc2ccccc2)c(=O)[nH]c1=O,0.46
14,C=CCNC(=O)c1onc(CSc2ccncc2)c1C(=O)NCC=C,-11.3
15,Cc1ccc(S(=O)(=O)n2nc(C)c(S(=O)(=O)N3CCOCC3)c2C)cc1,-4.96
16,O=C(c1cnn2c(C(F)(F)F)cc(-c3ccccc3)nc12)N1CCCCC1c1cccnc1 (stereo not given),61.7
17,Cc1ccc(-c2cc(C(F)(F)F)n3ncc(C(=O)N4CCCCC4c4cccnc4)c3n2)cc1 (stereo not given),-0.42
18,CC(C)N(C(=O)[C@H]1CC(CC(=O)NCC23CC4CC(CC(C4)C2)C3)C(=O)N2CCc3c([nH]c4ccccc34)[C@]12C)C(C)C (stereo not given in full),69.1
19,C[C@]12c3[nH]c4ccccc4c3CCN1C(=O)C(CC(=O)NCC13CC4CC(CC(C4)C1)C3)C[C@@H]2C(=O)N1CCCCC1 (stereo not given in full),21.5
20,COc1cc([N+](=O)[O-])ccc1NC(=O)NCc1ccco1,-4.54
21,COc1ccccc1CNC(=O)c1c(-c2ccccc2)nn(-c2ccccc2)c1C,6.07
22,CC(=O)c1c(N2CCOCC2)[nH]c(-c2ccccc2)nc1=S,43.5
23,CC(=O)c1c(N2CCN(Cc3ccccc3)CC2)[nH]c(-c2ccccc2)nc1=S,-2.96

row,Compound,inhibition [%]
1,CC(C)[C@H](NC(=O)[C@@H]1Cc2ccccc2CN1C(=O)OC(C)(C)C)C(=O)NCc1ccco1,2.19
2,COc1ccc([N+](=O)[O-])cc1NS(=O)(=O)c1cccc(C(=O)OC2CCOC2=O)c1 (stereo not given),-6.35
3,O=C(NCCc1csc(-c2cccnc2)n1)c1ccccc1,-11.6
4,O=C1CN(C(=O)OCc2ccccc2)c2ccccc2N1,-1.7
5,CN(c1ccccc1)S(=O)(=O)c1ccc(Cl)c(C(=O)NCc2ccccc2CN2CCCC2)c1,-5.7
6,O=C(NCc1ccccc1CN1CCCC1)c1cccc(S(=O)(=O)N2CCCC2)c1,-11.2
7,CC1CCCCC1NC(=O)c1ccc2c(c1)OCCO2 (stereo not given),8.58
8,CC1CCCCC1NC(=O)c1cc(=O)[nH]c2ccccc12 (stereo not given),-4.11
9,Cc1ccc(C(OC(=O)c2ccco2)C(=O)NCc2cccs2)cc1 (stereo not given),3.55
10,O=C(O)c1cccc(NC(=S)NC(=O)c2ccc(-c3ccc(Cl)cc3)o2)c1,1.13
11,Cc1cc2ncn(C(=O)c3ccc4c(c3)OCO4)c2cc1C,6.27
12,Cc1cccc(C(=O)Nc2ccc(S(=O)(=O)N3CCOCC3)cc2)c1[N+](=O)[O-],6.13
13,COc1ccccc1-c1nnc(Nc2nc3c(OC)cccc3s2)o1,6.89
14,COc1cccc2sc(Nc3nnc(-c4ccccc4Cl)o3)nc12,46.2
15,COc1cccc(CN2CCN(Cc3cc4ccccc4o3)CC2CCO)c1 (stereo not given),-6.38
16,CC(C)OCCCn1c(-c2ccc(Br)cc2)c[nH]c1=S,8.53
17,COc1ccc(OC)c(-n2c(-c3cccc(O)c3)n[nH]c2=S)c1,2.31
18,CCN(CC)C(=O)c1ccc(Oc2ccc([N+](=O)[O-])cc2Cl)cc1,4.15
19,CCN(CC)C(=O)c1cc2cc([N+](=O)[O-])ccc2s1,6.23
20,O=C(COc1ccc(Br)cc1)N1CCc2ccccc2C1,1.78
21,CC(C)C(NC(=O)c1c(F)cccc1F)C(=O)N1CCN(c2ccccc2F)CC1 (stereo not given),5.13
22,O=C(/C(=N\Nc1ccc(Br)cc1)Sc1nnnn1-c1ccccc1)c1ccccc1,2.41
23,O=C(O)c1ccc(N=N/C(=N\Nc2ccc(C(=O)O)cc2)c2ccccc2)cc1,11.8

row,Compound,inhibition [%]
1,O=C(Cc1n[nH]c(=O)c2ccccc12)Nc1cccc(S(=O)(=O)N2CCCCCC2)c1,34.4
2,c1ccc(Cn2nnc3c(N4CCCC4)ncnc32)cc1,1.78
3,c1ccc(Cn2nnc3c(N4CCc5ccccc54)ncnc32)cc1,-4.04
4,CC(c1ccccc1)n1cnc2ccccc2c1=O (stereo not given),3.81
5,CCOC(=O)Cn1c(C(C)=O)nc2ccccc21,-5.86
6,CCOc1ccc2nc(SC3CC(=O)N(c4ccc(OC)cc4OC)C3=O)sc2c1 (stereo not given),37.3
7,COc1cccc(COC(=O)Nc2ccccc2F)c1,4.89
8,CN(C)c1ccc(NC(=O)CN2C3CCCC2CC(NC(=O)c2ccccc2)C3)cc1 (stereo not given),49
9,COc1cccc(C(=O)NC2CC3CCCC(C2)N3CC(=O)Nc2ccccc2)c1 (stereo not given),46.8
10,COc1ccc(OC)c(NC(=O)CN2C(=O)NC3(CCCc4ccccc43)C2=O)c1 (stereo not given),0.98
11,COc1ccc(NC(=O)CN2C(=O)NC3(CCCc4ccccc43)C2=O)c(OC)c1 (stereo not given),-0.44
12,COc1ccc(N2CCN(C3CCCN(Cc4ccccc4OCCO)C3)CC2)cc1 (stereo not given),-8.3
13,CS(=O)(=O)N(CC(=O)N1CCCC1)c1ccccc1F,-1.03
14,O=C(Nc1ccc2c(c1)CCCN2C(=O)c1cccs1)c1cccc(F)c1,25.3
15,CC1=NN(c2ccccc2)C(=O)/C1=C/c1c(C)[nH]n(-c2ccc(C)cc2)c1=O,3.09
16,CC1=NN(c2ccccc2)C(=O)/C1=C/c1c(O)n(-c2ccc(F)cc2)[nH]c1=O,-0.04
17,Cc1ccc(-c2nc(N)n(S(C)(=O)=O)n2)cc1,-7.35
18,Nc1nc2sc3c(c2c(=O)s1)CCCC3,-5.9
19,Nc1c2c(nc3sc4c(c13)CCCC4)CCCCCC2,11.9
20,CCN1CCN(C(c2ccccc2)c2nnnn2Cc2ccc3c(c2)OCO3)CC1 (stereo not given),-1.8
21,COCCn1nnnc1C(c1ccccc1)N1CCN(Cc2ccc3c(c2)OCO3)CC1 (stereo not given),5.3
22,Cc1cc(C(=O)CSc2nnc(-c3ccco3)o2)c(C)n1C,0.77
23,COc1ccc(N2CCN(C(=O)CSc3nc(C)cs3)CC2)cc1,13.4

row,Compound,inhibition [%]
1,COCC(C)n1c(SCC(=O)Nc2oc(C)c3c(C)n[nH]c(=O)c23)nc2ccccc2c1=O (stereo not given),1.83
2,COc1cccc2cc(C(=O)N(C)C3CCN(C)CC3)c(=O)oc12,2.2
3,CCOc1ccc(NC(=O)Nc2cccn(Cc3ccccc3)c2=O)cc1,11.4
4,CSc1ccc(NC(=O)Nc2cccn(Cc3ccccc3F)c2=O)cc1,0.76
5,Cc1nnc(SCCC(=O)Nc2ccc(F)cc2)s1,58.3
6,Cc1ccc(NC(=O)c2ccccc2NC(=O)c2cccnc2)cc1,11.1
7,O=C(NNC(=S)Nc1ccccc1Cl)c1ccccc1,-3.72
8,CCn1cc(C(=O)NCC(C)C)c(=O)c2cc(F)c(N3CCN(C(=O)c4ccco4)CC3)cc21,0.58
9,CCn1cc(C(=O)NC(C)C)c(=O)c2cc(F)c(N3CCN(C(=O)c4ccco4)CC3)cc21,19.2
10,Cc1cc(C)nc(-n2nc(C)cc2NC(=O)c2ccc(S(=O)(=O)N3CCOCC3)cc2)n1,9.62
11,CC(=O)N/C(=C\c1cccc([N+](=O)[O-])c1)C(=O)NC(C)C,-0.52
12,Cc1nn(C)c(C)c1/C=C(/C(=O)C(C)(C)C)n1cncn1,-1.56
13,Cc1c(Oc2ccc(C(F)(F)F)cc2[N+](=O)[O-])ccc2c3c(c(=O)oc12)CCC3,-1.9
14,CCOc1ccc(N2C(=O)CC(NCC#N)C2=O)cc1 (stereo not given),0.53
15,COc1ccc(/C=C2/Sc3ccc(C(=O)NCCCN4CCOCC4)cc3NC2=O)cc1OC,-4.7
16,O=C1Nc2cc(C(=O)NCCCN3CCOCC3)ccc2S/C1=C/c1ccccc1F,16.4
17,COc1ccc(OC)c(-c2cc(C(=O)NC3CCCC3)c3ccccc3n2)c1,-8.38
18,Cc1c(Cl)ccc2c(C(=O)O)cc(-c3ccccc3)nc12,0.17
19,CC1CCc2cc(F)ccc2N1C(=O)c1cccs1 (stereo not given),1.29
20,CC(C)(C)c1cc(N2CCOCC2)n2ncc(-c3ccccc3)c2n1,3.06
21,Cc1nccn1-c1cc(C(C)(C)C)nc2c(-c3ccccc3)cnn12,-1.52
